Source: PubChem BioAssay AID1233 (SRMLSC, 2008)
Entries with a potency or affinity are not part of this list. Calls of active or inactive are those of the source.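 How the source made its calls: active means a dose-response curve fit returns a half-maximal inhibitory concentration, extrapolated values included; inactive means the fit returns no such concentration.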

Molecular target: HMG-CoA reductase [Enterococcus faecalis] (UniProt Q9FD70)
Experiment: class II HMG-CoA reductase inhibition potency – biochemical, Enterococcus faecalis, confirmation (AID 1233)
Details: purified E. faecalis HMGR, NADPH absorbance 340 nm kinetics; series mostly up to 100 µM

outcome, inactive:
COCCNC(=O)C(c1ccccc1C)N(C(=O)Cn1nnc2ccccc21)c1cccnc1 (stereo not drawn)
O=C(NCCCn1ccnc1)c1ccc(S(=O)(=O)N2CCOCC2)cc1
O=C(COC(=O)CNC(=O)c1ccccc1F)Nc1ccc2c(c1)OCCO2
COc1cccc(CNC(=O)CCS(=O)(=O)c2cccs2)c1
NC(=O)c1ccc2nc(NC(=O)c3ccc(N)cc3)sc2c1
Cc1[nH][nH]c(=O)c1C(c1c(C)[nH][nH]c1=O)c1cn(Cc2ccc(F)cc2)c2ccccc12
O=C(NCc1ccccc1Cl)c1cc([N+](=O)[O-])ccc1Cl
CCn1c2ccccc2c2cc(CNCc3ccc(OC)cc3OC)ccc21
COc1ccc(Cn2c(=O)sc3ccccc3c2=O)cc1
CCN(CC)CCCCCOc1ccccc1OC
O=C(CCn1cnnn1)Nc1ccc(Cl)c(Cl)c1
CS(=O)(=O)N(CC(N)=O)c1cccc(Br)c1
COc1ccc(-c2csc(N(CC3CCCO3)C(=O)c3ccco3)n2)cc1 (stereo not drawn)
Cc1ccsc1/C=C1/NC(=O)N(Cc2ccc(F)cc2)C1=O
COc1ccc(-c2cc(C(=O)Nc3c(C)nn(Cc4ccc(Cl)cc4)c3C)no2)cc1
CN(CCO)c1cc(NCCCN2CCC(Cc3ccccc3)CC2)c2nonc2c1[N+](=O)[O-]
CCOC(=O)c1c(-c2ccccc2)csc1NC(=S)N(CC)CC
Cc1cc(Cl)ccc1Oc1nccc(N(C)C)c1C#N
O=C(NCC1CCCO1)c1ccc(Cl)c(F)c1F (stereo not drawn)
COCc1cc(C)n(CC(=O)OC)c(=O)c1C#N
COc1ccc(OC)c(NC(=O)NNC(=O)CCCOc2ccc(Cl)cc2C)c1
Cc1cccc(C)c1N1CCN(C(=O)N2CCCCC2)CC1
CC1SC(c2ccc(Cl)cc2)NC1=O (stereo not drawn)
COc1ccc(N2CC(C(=O)NCCc3ccc(OC)c(OC)c3)CC2=O)cc1 (stereo not drawn)
ON/C=N/C(=S)Nc1ncc(C(F)(F)F)cc1Cl
Clc1ccc(NNc2ccnc3cc(Cl)ccc23)cc1
Cc1nnc(SCc2c(Cl)cccc2Cl)n(N)c1=O
CCN(CCNCC(O)COCc1ccc(Cl)cc1)c1cccc(C)c1 (stereo not drawn)
CCc1ccc(NC(=O)CN(c2cccc(C)c2)S(C)(=O)=O)cc1
Cc1ncc([N+](=O)[O-])n1CC(C)O (stereo not drawn)
CCc1c(C)nc2ncnn2c1NCCc1ccccc1
O=C(NCC1CCCO1)C(c1cccs1)N(Cc1cccs1)C(=O)Cn1nnc(-c2cccs2)n1 (stereo not drawn)
Cc1ccc(NC(=O)c2ccc3nc[nH]c3c2)c(O)c1
CCOC(=O)c1sc(NC(=O)CSc2nccc(C)n2)nc1C
COc1ccc(CNC(=O)COC(=O)[C@H](Cc2c[nH]c3ccccc23)NC(=O)c2cccs2)cc1
Cc1ccc(S(=O)(=O)N(C)C)cc1NC(=O)COC(=O)CCC(=O)c1cccs1
Cn1c(OCc2cccnc2)nc2c1c(=O)n(Cc1ccc(Br)cc1)c(=O)n2C
CCN(Cc1ccncc1)Cc1c(O)ccc2cc(Br)ccc12
